PubChem BioAssay
Inconclusive results are not listed. The source made the active and inactive calls.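 The calls were made as follows, unless noted: active = viability increase at or above a cutoff of the median across tested compounds plus 3 SD (cut at about 8.5% in these data, passing the limit was not always enough); inconclusive = some gains above the cutoff, reason not given; inactive = the rest.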

How the values were obtained:
[1] = Her2 expression decrease, cell viability multiplex – SKBR3 breast tumor cells, AlphaScreen, ATP viability, primary screen (AID 461;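 active = Her2 level under about 52% in both replicate screens, with viability over 70% of control, limit read from the data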;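 as to Her2 level: lower value means less Her2 protein in the cells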;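 as to viability: percent of carrier control wells set as 100% viability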); settings: SKBR3 Her2 protein level, 18-24 h, measured here: SKBR3 viability, ATP luminescence, at 10 µM
[2] = molecular target: Receptor tyrosine-protein kinase erbB-2 (Homo sapiens) (UniProt P04626); assay: as above; settings: 18-24 h, at 10 µM, stronger effect = lower value
[3] = reduced viability of SK-BR-3 breast cancer cells – cell-based, 24 h, human, pilot screen (AID 572;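 active = viability at or below 10% of carrier control in both of two separate runs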;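 also: compound exposure lasted between 18 and 24 h rather than exactly 24 h; 100% = carrier-treated control wells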); settings: SK-BR-3 viability, CellTiter-Glo luminescence, at 10 µM, stronger effect = lower value
[4] = HUVEC growth inhibition – cell-based, human, primary screen (AID 575;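 active = viability at or below 30% in both replicate assays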;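 also: 100% = median of untreated cell wells with 0.1% DMSO on each plate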); settings: HUVEC proliferation, CellTiter-Glo luminescence, 72 h; at 10 µM; stronger effect = lower value
[5] = H69AR cell proliferation blockers – human, duplicate replicates, primary screen (AID 580;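 active = viability at or under a set limit in both replicates, limit being median viability minus 3 SD, cut at about 48% in these data, passing the limit was not always enough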;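 also: 100% = mean luminescence of untreated wells and 0% = no signal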); settings: H69AR lung tumor cells viability, ATP luminescence, 72 h; at 10 µM; stronger effect = lower value
[6] = MRP1 drug-resistance reversers in H69AR cells – cell-based, doxorubicin co-treatment, pilot screen (AID 601;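 active = viability loss from added drug above about 55%, and viability with drug at most 40%, in both replicates, limit read from the data, passing the limit was not always enough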); settings: CellTiter-Glo, 72 h, at 10 µM; for differential viability (reversal): stronger effect = higher value
[7] = yeast transport mutant growth inhibition pilot in 384-well plates, post-Golgi transport modulator project (AID 636; in the data active = inhibition above about 31%); settings: absorbance 615 nm, about 18 h, stronger effect = higher value
[8] = growth suppression of yeast trafficking mutant, preliminary HTS, modulators of trafficking downstream of Golgi apparatus project, 1536-format plate, OD 615 nm (AID 637; in the data active = inhibition above about 30%); settings: yeast transport mutant growth, absorbance 615 nm, 18 h; stronger effect = higher value
[9] = S. cerevisiae growth inhibition in permissive medium (OD615), pilot counter-assay for S. cerevisiae lifespan shortening project, permissive growth control (AID 705;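 active = growth inhibition above 25% in both replicates, a cutoff set 3 SD above the mean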); settings: OD615, 24 h, at 10 µM, stronger effect = higher value
[10] = S. cerevisiae growth inhibition in restrictive medium, OD615, pilot screen, restrictive growth control, yeast lifespan reduction project (AID 706;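 active = growth inhibition above a set limit, 3 SD over mean compound inhibition, in both replicates, cut at about 43% in these data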;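 also: modified DeaD lifespan yeast strain shifted to restrictive glucose medium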); settings: OD615, 48 h, at 10 µM, stronger effect = higher value
[11] = doxorubicin toxicity protection in MRP-1 cells – H69AR cells, CellTiter-Glo, duplicate, MRP-1 activator project, pilot screen (AID 807); settings: H69AR viability with doxorubicin, CellTiter-Glo luminescence; at 10 µM; stronger effect = higher value;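 also: compound pretreatment 18-22 h then 72 h combined with doxorubicin; 0% = doxorubicin alone and 100% = vehicle without doxorubicin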
[12] = viability of HCT116 without oncogenic beta-catenin – human colon tumor cells, pilot screen (AID 823;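 active = cell viability at or below a set limit in both duplicate runs, the limit being the all-compound median minus 4 SD, cut at about 23% in these data, passing the limit was not always enough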;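 also: 0% = wells killed by 20 µM Hyamine and 100% = untreated DMSO cell wells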); settings: HCT116 beta-catenin knockout viability, CellTiter-Glo, 60 h; at 10 µM; stronger effect = lower value
[13] = viability of PTEN-null HCT116 cells – cell-based, HCT116 clonal line, CellTiter-Glo, pilot screen (AID 824;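 active = viability at or below 27.92% in each of two runs, the all-compound median minus 4 SD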;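 also: 0% = 20 µM Hyamine control and 100% = vehicle cell control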); settings: HCT116 PTEN-deleted viability, 60 h, at 10 µM, stronger effect = lower value
[14] = RAM pathway blockade in budding yeast – dse1pr::URA3 reporter, 5-FOA selection, pilot screen (AID 869;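 active = inhibition over a set limit, the all-compound mean plus 3 SD, in both replicate runs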;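 also: 0% = DMSO wells with no growth and 100% = 10 µM 1-NA-PP1 with full growth; RAM network block rescues cells from 5-FOA so hits raise OD615 growth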); settings: S. cerevisiae dse1pr::URA3 5-FOA growth, OD615, 2 d; at 10 µM; stronger effect = higher value; strain carries analog-sensitive mutant Cbk1 kinase
[15] = RAM signaling pathway blockade in yeast – S. cerevisiae, Pdr1DBD-CYC8 efflux-inhibited sensitized strain, primary screen (AID 1298;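 active = RAM network inhibition above 8.4% in each of two replicates, 3 SD over the compound average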;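 also: 0% = DMSO untreated cells without growth and 100% = 10 µM 1-NA-PP1 full growth; higher means more yeast growth rescued from 5-FOA killing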); settings: S. cerevisiae cbk1-as DSE1-URA3 strain, 5-FOA growth OD615, 2 d; at 50 µM; stronger effect = higher value
[16] = H69AR cells + 2 uM doxorubicin, measured here: viability with 2 uM doxorubicin, stronger effect = lower value
[17] = H69AR cells, compound alone cytotoxicity

Sequence of Receptor tyrosine-protein kinase erbB-2 (Homo sapiens) (P04626 whole entry, looked up): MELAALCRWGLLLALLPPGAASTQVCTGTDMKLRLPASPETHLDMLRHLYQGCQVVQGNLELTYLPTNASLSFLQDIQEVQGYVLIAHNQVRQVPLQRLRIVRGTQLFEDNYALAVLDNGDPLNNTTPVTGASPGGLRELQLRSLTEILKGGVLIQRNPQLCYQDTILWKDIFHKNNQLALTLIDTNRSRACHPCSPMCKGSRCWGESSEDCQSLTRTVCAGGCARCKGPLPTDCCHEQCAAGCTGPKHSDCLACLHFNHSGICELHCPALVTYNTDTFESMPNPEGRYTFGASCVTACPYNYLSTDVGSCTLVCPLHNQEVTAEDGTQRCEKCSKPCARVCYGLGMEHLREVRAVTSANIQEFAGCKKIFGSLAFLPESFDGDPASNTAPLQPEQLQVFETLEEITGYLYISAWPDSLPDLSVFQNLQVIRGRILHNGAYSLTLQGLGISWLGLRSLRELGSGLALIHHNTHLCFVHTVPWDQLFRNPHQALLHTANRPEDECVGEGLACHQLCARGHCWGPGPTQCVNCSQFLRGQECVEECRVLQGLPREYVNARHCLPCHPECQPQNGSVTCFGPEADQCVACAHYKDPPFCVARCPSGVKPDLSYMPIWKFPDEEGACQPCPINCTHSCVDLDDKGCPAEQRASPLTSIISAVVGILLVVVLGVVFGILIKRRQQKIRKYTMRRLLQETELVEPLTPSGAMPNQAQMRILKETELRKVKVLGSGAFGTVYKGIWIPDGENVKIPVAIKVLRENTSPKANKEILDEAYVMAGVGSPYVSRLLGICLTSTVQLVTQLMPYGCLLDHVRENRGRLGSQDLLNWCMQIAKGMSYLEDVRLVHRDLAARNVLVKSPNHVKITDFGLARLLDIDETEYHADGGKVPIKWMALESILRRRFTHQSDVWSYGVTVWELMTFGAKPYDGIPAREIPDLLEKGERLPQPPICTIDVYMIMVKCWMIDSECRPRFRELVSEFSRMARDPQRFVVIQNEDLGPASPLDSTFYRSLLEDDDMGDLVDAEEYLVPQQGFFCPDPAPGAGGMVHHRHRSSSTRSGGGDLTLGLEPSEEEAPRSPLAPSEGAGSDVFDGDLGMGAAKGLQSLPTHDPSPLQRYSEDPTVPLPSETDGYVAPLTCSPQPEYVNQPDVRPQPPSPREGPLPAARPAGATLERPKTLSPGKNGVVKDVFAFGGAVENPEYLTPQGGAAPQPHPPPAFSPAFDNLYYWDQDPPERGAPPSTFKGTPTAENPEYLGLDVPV

| Compound | viability [1] [%] | Her2 level [2] | viability [3] | viability [4] | viability [5] | differential viability (reversal) ([6]; H69AR cells + 2 uM doxorubicin) | viability [6, 16] [%] | viability [6, 17] [%] | inhibition [7] | inhibition [8] | growth inhibition [9] | growth inhibition [10] | viability increase [11] | viability [12] | viability [13] | inhibition [14] | RAM network inhibition [15] |
| --- | --- | --- | --- | --- | --- | --- | --- | --- | --- | --- | --- | --- | --- | --- | --- | --- | --- |
| O=C1CC(c2cccnc2)c2cc3c(cc2N1)OCO3 (stereo not drawn) | 99.5 | 108% (inactive) | 99.5% (inactive) | 88.7% (inactive) | 104% (inactive) | 18.4% (inactive) | 85.7 | 104 | -0.13% (inactive) | -9.18% (inactive) | -2.55% (inactive) | 1.1% (inactive) | -1.75% (inactive) | 105% (inactive) | 99.8% (inactive) | 1.17% (inactive) | 0.51% (inactive) |
| O=S(=O)(c1ccc(F)cc1)N1CCC(N2CCCC2)CC1 | 104 | 96% (inactive) | 104% (inactive) | 89% (inactive) | 91.2% (inactive) | 10.3% (inactive) | 80.9 | 91.2 | -4.4% (inactive) | 3.67% (inactive) | -0.015% (inactive) | -5.88% (inactive) | -2.89% (inactive) | 96.2% (inactive) | 95.9% (inactive) | 1.23% (inactive) | 0.93% (inactive) |
| CCOC(=O)c1ccccc1NC(=O)c1cccnc1 | 83 | 117% (inactive) | 83% (inactive) | 94.8% (inactive) | 96.1% (inactive) | 1.67% (inactive) | 94.4 | 96.1 | 1.95% (inactive) | -4.59% (inactive) | -11.9% (inactive) | -21.3% (inactive) | 0.06% (inactive) | 104% (inactive) | 102% (inactive) | 1.57% (inactive) | 2.22% (inactive) |
| Cn1c(Cc2ccccc2)nnc1SCC(=O)NC1CCCCC1 | 107 | 94.5% (inactive) | 107% (inactive) | 91.5% (inactive) | 92.5% (inactive) | 12.9% (inactive) | 79.6 | 92.5 | -6.08% (inactive) | 3% (inactive) | 1.09% (inactive) | 10% (inactive) | 0.74% (inactive) | 97.4% (inactive) | 103% (inactive) | 1.4% (inactive) | 1.4% (inactive) |
| O=c1oc2ccccc2cc1NCc1ccccc1O | 90.5 | 82% (inactive) | 90.5% (inactive) | 79.2% (inactive) | 73.9% (inactive) | -13.5% (inactive) | 87.4 | 73.9 | -2.56% (inactive) | -0.5% (inactive) | -12.5% (inactive) | -15.2% (inactive) | -6.51% (inactive) | 91.2% (inactive) | 91.1% (inactive) | 1.91% (inactive) | 1.22% (inactive) |
| COc1cc2c(cc1OC)CN(C(=O)CSc1nnc3scc(-c4ccccc4)n13)CC2 | 96 | 97% (inactive) | 96% (inactive) | 86.7% (inactive) | 85.3% (inactive) | 8.16% (inactive) | 77.2 | 85.3 | -0.53% (inactive) | -3.77% (inactive) | 16.4% (inactive) | 69% (active) | -3.13% (inactive) | 99.4% (inactive) | 94.6% (inactive) | 1.08% (inactive) | 3.4% (inactive) |
| CCOc1ccc(NC(=O)CCN2CCN(c3ccccc3)CC2)cc1 | 94.5 | 104% (inactive) | 94.5% (inactive) | 95.3% (inactive) | 82.5% (inactive) | 4% (inactive) | 78.5 | 82.5 | -0.9% (inactive) | 3.17% (inactive) | 4.18% (inactive) | -17.7% (inactive) | -3.89% (inactive) | 90.4% (inactive) | 80.4% (inactive) | 0.545% (inactive) | 3.81% (inactive) |
| O=C(CC1(O)C(=O)Nc2ccccc21)c1ccc2c(c1)OCO2 (stereo not drawn) | 104 | 93.5% (inactive) | 104% (inactive) | 87.5% (inactive) | 76.3% (inactive) | -12.3% (inactive) | 88.5 | 76.3 | 0.78% (inactive) | -3% (inactive) | -7.81% (inactive) | -21.3% (inactive) | -2.13% (inactive) | 97.2% (inactive) | 96.5% (inactive) | 2.9% (inactive) | 4.82% (inactive) |
| CC(c1ccccc1)n1cnc2ccccc21 (stereo not drawn) | 82 | 104% (inactive) | 82% (inactive) | 93.4% (inactive) | 93.5% (inactive) | 0.135% (inactive) | 93.3 | 93.5 | -1.15% (inactive) | 0.33% (inactive) | -3.42% (inactive) | 0.48% (inactive) | -1.05% (inactive) | 103% (inactive) | 95.2% (inactive) | -0.115% (inactive) | 0.83% (inactive) |
| Cn1cc(C2NC(=O)c3c(sc4c3CCCC4)N2)c2ccccc21 (stereo not drawn) | 99 | 78.5% (inactive) | 99% (inactive) | 61.9% (inactive) | 64.9% (inactive) | 4.49% (inactive) | 60.4 | 64.9 | 1.6% (inactive) | 5.17% (inactive) | -6.96% (inactive) | 2.46% (inactive) | -2.92% (inactive) | 101% (inactive) | 90.8% (inactive) | 0.64% (inactive) | 2.82% (inactive) |
| COc1ccc(-n2c(Cc3cccn3C)nnc2SCC(=O)Nc2cccc(Cl)c2)cc1 | 103 | 89% (inactive) | 103% (inactive) | 63.3% (inactive) | 85.3% (inactive) | -2.28% (inactive) | 87.6 | 85.3 | -2.8% (inactive) | -2.67% (inactive) | 4.36% (inactive) | 21.3% (inactive) | -1.93% (inactive) | 76.5% (inactive) | 62.4% (inactive) | 0.615% (inactive) | 11% (inactive) |
| Cc1ccc(-c2noc(CN3C(C)CCCC3C)n2)cc1 (stereo not drawn) | 93.5 | 100% (inactive) | 93.5% (inactive) | 114% (inactive) | 89.3% (inactive) | 5.67% (inactive) | 83.7 | 89.3 | -3.73% (inactive) | 2.33% (inactive) | -3.56% (inactive) | 4.79% (inactive) | 3.23% (inactive) | 98.8% (inactive) | 95.9% (inactive) | 0.67% (inactive) | 4.84% (inactive) |
| CCC(C)C(=O)Nc1nc2c(s1)C(=O)CC(C)(C)C2 (stereo not drawn) | 120 | 106% (inactive) | 120% (inactive) | 97.1% (inactive) | 89.5% (inactive) | 1.27% (inactive) | 88.3 | 89.5 | -6.27% (inactive) | -0.67% (inactive) | -16.6% (inactive) | -8.86% (inactive) | 0.25% (inactive) | 107% (inactive) | 97.5% (inactive) | 2.1% (inactive) | 1.9% (inactive) |
| CCCSc1nnc(N2C(=O)CC(c3ccsc3)C3=C2CCCC3=O)s1 (stereo not drawn) | 92.5 | 100% (inactive) | 92.5% (inactive) | 93.8% (inactive) | 92.7% (inactive) | 0.73% (inactive) | 91.9 | 92.7 | -5.87% (inactive) | -4.5% (inactive) | -3.18% (inactive) | -7.41% (inactive) | -0.83% (inactive) | 99.4% (inactive) | 89.6% (inactive) | 0.25% (inactive) | 7.67% (inactive) |
| Cc1noc(C)c1S(=O)(=O)N1CCN(Cc2ccc3c(c2)OCO3)CC1 | 82.5 | 105% (inactive) | 82.5% (inactive) | 96.7% (inactive) | 95.4% (inactive) | 9.66% (inactive) | 85.7 | 95.4 | -0.93% (inactive) | 0% (inactive) | -5.76% (inactive) | 7.12% (inactive) | -0.42% (inactive) | 95.3% (inactive) | 98% (inactive) | 0.725% (inactive) | 8.84% (inactive) |
| O=C(CC1Oc2ccccc2NC1=O)NCCCN1CCOCC1 (stereo not drawn) | 106 | 100% (inactive) | 106% (inactive) | 85.5% (inactive) | 93.5% (inactive) | -3.48% (inactive) | 96.9 | 93.5 | -5.07% (inactive) | 2.67% (inactive) | 2.08% (inactive) | -1.36% (inactive) | -2.31% (inactive) | 108% (inactive) | 96.8% (inactive) | 1.94% (inactive) | 0.57% (inactive) |
| CCN(CC)C(=O)Oc1ccc(NC(C)=O)cc1 | 88.5 | 108% (inactive) | 88.5% (inactive) | 97.4% (inactive) | 93.6% (inactive) | -0.975% (inactive) | 94.6 | 93.6 | 0.91% (inactive) | -6.33% (inactive) | -4.01% (inactive) | -12% (inactive) | -0.49% (inactive) | 105% (inactive) | 108% (inactive) | 1.06% (inactive) | 1.82% (inactive) |
| CCOc1cc(C2C3=C(CCCC3=O)N(C)C3=C2C(=O)CCC3)cc(Cl)c1O | 106 | 74.5% (inactive) | 106% (inactive) | 105% (inactive) | 104% (inactive) | 12.8% (inactive) | 91.5 | 104 | -6.35% (inactive) | 0.49% (inactive) | -11.5% (inactive) | -16.7% (inactive) | 2.27% (inactive) | 96.1% (inactive) | 95.8% (inactive) | 1.12% (inactive) | 4.21% (inactive) |
| COc1cc(/C=N/n2cnnc2)ccc1OCC(=O)N1CCOCC1 | 84 | 93.5% (inactive) | 84% (inactive) | 99.5% (inactive) | 93% (inactive) | -6.64% (inactive) | 99.6 | 93 | -0.9% (inactive) | -1.17% (inactive) | -6.31% (inactive) | -6.25% (inactive) | -2.75% (inactive) | 104% (inactive) | 98.9% (inactive) | 2.55% (inactive) | 6.03% (inactive) |
